# Measured values taken from PubChem BioAssay AID504766 (The Scripps Research Institute Molecular Screening Center, 2011).
# In all, about 340,000 compounds went through this assay and about 3,400 (1%) were called active. Many of the other results were omitted from the sample, so actives are more common in it than they were. A number with no mark means an inactive call.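 The calls were made as follows: active = inhibition above the mean over all tested compounds plus 3 SD (cut at about 4.2% in these data); inactive = the rest.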
# Biological target: Nuclear receptor subfamily 0 group B member 1 (Homo sapiens) (UniProt P51843)
# Experiment: relief of DAX1 transcriptional repression – cell-based, HEK293, Gal4-DAX1, luciferase luminescence, primary screen (AID 504766);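 also: 0% = DAX1-transfected cells with DMSO and 100% = empty-vector control cells with DMSO; inhibition shows as a rise in luminescence from relieved DAX1 repression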
# Conditions: HEK293 Gal4-DAX1 luciferase reporter, at 6.75 µM, stronger effect = higher value
# Sequence of Nuclear receptor subfamily 0 group B member 1 (Homo sapiens) (P51843 207-470 limits assumed): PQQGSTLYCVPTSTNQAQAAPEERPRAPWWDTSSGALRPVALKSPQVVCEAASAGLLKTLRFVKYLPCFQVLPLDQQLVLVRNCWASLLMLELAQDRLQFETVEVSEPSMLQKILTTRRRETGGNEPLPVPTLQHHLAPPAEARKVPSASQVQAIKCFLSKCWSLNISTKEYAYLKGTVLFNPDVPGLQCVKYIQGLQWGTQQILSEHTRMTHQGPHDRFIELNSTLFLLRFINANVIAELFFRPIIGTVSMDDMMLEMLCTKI
row,SMILES,inhibition
1,O=C(Nc1ncccc1O)c1ccc(S(=O)(=O)N2CCCCCC2)cc1,1.6%
2,CC1(C2CC2)NC(=O)N(CC(=O)N2CCN(c3ccccc3F)CC2)C1=O (centres undefined),-0.4%
3,CC1(C)CC(=O)NC=C(c2ccccc2)C1,-0.26%
4,CCN(Cc1ccncc1)C(=S)Nc1ccccc1C,0.81%
5,CCN1CCN(CCNC(=O)c2ccc3c(c2)NC(=O)/C(=C\c2cccc(Cl)c2)S3)CC1,-0.42%
6,Cc1cnc(C(=O)OCC(=O)NCCCc2ccccc2)cn1,8.25% (active)
7,CCCCCCNC(=O)O[C@H]1CN(C(=O)OC(C)C)N(C(=O)OC(C)C)[C@@H]2CN(S(=O)(=O)c3ccc(C)cc3)C[C@]12O,0.72%
8,COc1ccc(OC)c(-n2c(-c3ccn[nH]3)n[nH]c2=S)c1,4.83% (active)
9,COc1ccc(S(=O)(=O)N2CCN(CC(=O)N3CCNC3=O)CC2)cc1OC,0.75%
10,C[C@@H]1CN([C@@H](C)CO)C(=O)CCCn2nncc2CO[C@@H]1CN(C)S(=O)(=O)c1ccc(-c2ccccc2)cc1,0.31%
11,O=C(COC(=O)c1ccc(F)cc1)NCCCc1ccccc1,1.34%
12,C[C@H](CO)N1C[C@H](C)[C@@H](CN(C)C(=O)c2cnccn2)Oc2ncc(Br)cc2C1=O,-0.09%
13,Nc1ccc2nn(-c3ccc(Cl)cc3)nc2c1,5.29% (active)
14,CCOC(=O)C1(C(F)(F)F)N=C(N(C)C)OC(N(C)C)=N1,5.05% (active)
15,CCN(CC)CCNc1ccc(Cl)cc1[N+](=O)[O-],0.15%
16,COc1cc2c(=O)n(C)c3ccccc3c2cc1OC,0.78%
17,CSc1nnnn1-c1c(C)cc(C)cc1C,5.68% (active)
18,Cc1ccc(-c2ccc(/C=N/NC(=O)CN3CCOCC3)o2)cc1[N+](=O)[O-],-1.47%
19,O=C1CC[C@@H](C(=O)N2CSC[C@@H]2C(=O)Nc2ccc(C(F)(F)F)cc2)N1,0.12%
20,NC(=O)C1(Nc2ccccc2Cl)CCCC1,4.62% (active)
21,COc1ccc(C(C)(C)C)cc1NC(=O)CN(C)C1=NS(=O)(=O)c2ccccc21,0.35%
22,c1ccc(-c2ccc3c(c2)NC(C2Nc4cc(-c5ccccc5)ccc4O2)O3)cc1 (centres undefined),-0.52%
23,S=C(NN=Cc1ccccn1)Nc1ccccn1,-4.47%
24,CN(C)C(CNC(=O)c1ccc(OCc2cn3ccccc3n2)cc1)c1ccco1 (centres undefined),0.93%

row,SMILES,inhibition
1,CCCCN(C(=O)CSCc1ccc(C)cc1)c1c(N)n(Cc2ccccc2)c(=O)[nH]c1=O,0.19%
2,CNS(=O)(=O)c1ccc2c(c1)[nH]c(=S)n2C,0.47%
3,CCCOC(=O)c1ccc(N2C(=O)c3ccccc3C2=O)cc1,-0.27%
4,CCC(=O)N1c2ccccc2NC2=C(C(=O)CCC2)C1c1ccco1 (centres undefined),-0.14%
5,CC(=O)c1sc(N/N=C/c2ccc(C(C)C)cc2)nc1C,0.37%
6,O=C(COc1ccc(Br)cc1)OCC(=O)c1ccc[nH]1,-1.15%
7,C[C@H](CO)N1C[C@H](C)[C@@H](CN(C)C(=O)C2CCCCC2)OCc2cnnn2CCCC1=O,0.86%
8,COc1ccc(N(C(=O)CNC(=O)c2ccco2)C(C(=O)NCC2CCCO2)c2ccccc2)cc1Cl (centres undefined),0.19%
9,O=[N+]([O-])c1ccc2c(c1)C(O)n1nc(-c3ccccc3)nc1S2 (centres undefined),6.7% (active)
10,Cc1ccc(-c2ccc(CN3C(C(C)C)C(=O)N(Cc4cn(CCC5OCCO5)nn4)CCS3(=O)=O)cc2)cc1 (centres undefined),-1.47%
11,CC1=C(C(=O)N2CCOCC2)CC(CC(=O)NCC2CCCCC2)C(=O)N1Cc1ccc(F)cc1 (centres undefined),0.65%
12,CC(C)=NN1C(=O)c2ccccc2NC1(C)C,5.58% (active)
13,CC(=O)N1CCN(CCN=CC2=C(O)CC(C)(C)CC2=O)CC1,0.1%
14,Cc1ccc(C(=O)N[C@H](C(=O)N2CCN(c3ncccn3)CC2)C(C)C)cc1,1.36%
15,COc1cc(OC)c(C(=O)NC2CC(C)(C)NC(C)(C)C2)cc1OC,0.81%
16,CCOC(=O)N1CCN(C(=O)c2cc3c(-c4ccc(Cl)cc4)nn(C)c3s2)CC1,4.96% (active)
17,CN(CC(=O)O)C(=O)c1ccccc1,5.67% (active)
18,CC(C)NC(=S)NN=C1CCCCCCCCCCC1,-0.27%
19,CCn1c(SCC(=O)Nc2ccc3c(c2)OCCO3)nnc1C(C)C,2.27%
20,CC(=O)OCCC(C)C,5.92% (active)
21,Cc1nn(C)c(C(=O)NNC(=S)NC2CCCCC2)c1Cl,-0.26%
22,CCCCN1C(=O)C(CC(=O)NC(c2ccccc2)c2ccccc2)CC(C(=O)N2CCOCC2)=C1C (centres undefined),0.88%
23,COCOCCn1cc(CN2CCS(=O)(=O)N(Cc3ccc(-c4ccccc4)cc3)C(CC(C)C)C2=O)nn1 (centres undefined),-1.62%
24,O=C(CN1CCN(S(=O)(=O)c2cc(Cl)ccc2Cl)CC1)c1ccc(O)c(O)c1,0.26%

row,SMILES,inhibition
1,Cc1cccnc1CC(C)NC(=O)c1cc(COc2cncc(Cl)c2)on1 (centres undefined),0.03%
2,COc1ccc(NC(=O)CN2C(=O)NC(C)(c3ccccc3)C2=O)cn1 (centres undefined),1.1%
3,COc1ccc(OCc2n[nH]c(=S)n2N)cc1,0.95%
4,COC(=O)C(C)NC(=O)COc1ccc2ccccc2c1 (centres undefined),4.35% (active)
5,O=C(NCCc1cccc(F)c1)C1CC(O)CN1C(=O)Nc1ccccc1 (centres undefined),0.98%
6,CCN(CC)C(=O)C(=O)Nc1cccc(Br)c1,1.59%
7,O=C(CNC(=O)N1CC(=O)Nc2ccccc21)Nc1ccc(Br)cc1F,0.45%
8,CCN(CC)C(=O)Oc1ccc(Br)cc1C(=O)Nc1ccc(F)c(Cl)c1,4.68% (active)
9,CCc1ccc(N(CC(=O)Nc2sc3c(c2C(=O)OC)CCCC3)S(C)(=O)=O)cc1,5.84% (active)
10,Cc1nc(-c2ccc(Cl)cc2)sc1C(=O)CBr,-0.83%
11,Cc1ccc(C(=O)NC(C)C(c2cccs2)N2CCOCC2)cc1C (centres undefined),0.43%
12,CN(C)C(CNC(=O)c1cc(Br)c(Br)s1)c1ccco1 (centres undefined),-0.16%
13,O=C(Nc1ccc2oc(-c3ccccc3F)nc2c1)c1ccco1,2.35%
14,Cc1ccc(S(=O)(=O)/N=C2\C=C(NS(=O)(=O)c3ccc(C)cc3)C(=O)c3ccccc32)cc1,-1.06%
15,COc1cccc(NC(=O)CN(C)C(=O)c2cc(Cl)nc3ccccc23)c1,-0.56%
16,CCOC(=O)/C(C#N)=C/c1ccc(N2CCN(Cc3ccccc3)CC2)cc1,-0.11%
17,COc1ccc(Cl)cc1NC(=O)CN(C)C(=O)c1cn(-c2ccccc2)nc1-c1cccs1,-0.65%
18,O=C(Nc1ccccc1N1CCOCC1)c1csc2c1CCCC2,-0.73%
19,O=C(CSc1nnc2ccc(-c3ccncc3)nn12)N1CCCCC1,4.62% (active)
20,Nc1ccc(S(=O)(=O)NC(=O)c2ccccc2)cc1,1.24%
21,O=C(CN1C(=O)NC2(CCCC2)C1=O)NCC1CCCO1 (centres undefined),10.2% (active)
22,C[C@@H]1CN([C@@H](C)CO)S(=O)(=O)c2ccc(-c3ccc(C(=O)N(C)C)cc3)cc2O[C@@H]1CN(C)Cc1ccccc1C(=O)O,3.37%
23,Clc1ccc(Nc2ccc3ccccc3n2)cc1,5.5% (active)
24,Cc1ccc(Cc2c(-c3ccc(C)cc3)nc3c4ccccc4ccn23)cc1,0.53%

row,SMILES,inhibition
1,COCC(=O)N(C)C[C@H]1Oc2cc(Br)ccc2S(=O)(=O)N([C@H](C)CO)C[C@H]1C,1.77%
2,C(=N\Nc1ccc2ccccc2n1)/c1ccc2c(c1)OCO2,-2.05%
3,Brc1ccccc1C1N=C(c2ccccc2)NO1 (centres undefined),1.91%
4,COc1ccc(C(=O)NC(=S)NC2CCCCC2)cc1,1.16%
5,COc1c(N2CCN(C(=S)Nc3ccccc3F)C(C)C2)c(F)cc2c(=O)c(C(=O)O)cn(C3CC3)c12 (centres undefined),4.24% (active)
6,O=C(CN1CCN(Cc2ccccc2)CC1)NC(c1ccccc1)c1ccccc1,-1.74%
7,CCc1cc(C(=O)N(CC)CC(=O)Nc2c(F)cccc2F)sc1C,1.94%
8,O=C(Nc1ccc2c(c1)OCO2)c1ccc(N2C(=O)c3ccccc3C2=O)cc1,0.86%
9,CC1(C)CN(CCc2ccccc2)C(=O)[C@H]1CC(=O)Nc1ccc(Br)cc1,0.23%
10,CNS(=O)(=O)c1ccc(NC(=O)C2CC(=O)N(c3ccc(Cl)cc3)C2)cc1 (centres undefined),4.35% (active)
11,C=CCOc1ccccc1/C=N/NC(=O)Cc1ccccc1,0.28%
12,CC1CCCC(NC(=O)COC(=O)c2ccccc2C(=O)N(C)C2CCCCC2)C1C (centres undefined),-0.71%
13,Cc1cccc(C(=O)OCC(=O)Nc2sccc2C(N)=O)c1C,0.47%
14,O=C(Nc1ccc2ccccc2c1)/C(=C\c1ccc2c(c1)OCO2)NC(=O)c1ccco1,-1.35%
15,CC(=O)Nc1c(-c2ccc(C)cc2)nc2ccc(Cl)cn12,0.08%
16,CCn1c(SCC(=O)N2CCCC2=O)nc2ccccc21,1.3%
17,Cc1nonc1NC(=O)CSc1nc2ccccc2cc1C#N,2.09%
18,N#Cc1c(C(F)(F)F)cc(-c2ccccc2)nc1SCC(=O)N1CCOCC1,-0.64%
19,CCc1ccc(C(=O)NN=C2CCCCCC2)s1,1.24%
20,CCCCCCOC(=O)NCC(O)c1ccccc1 (centres undefined),4.4% (active)
21,COc1ccc(C(=O)c2oc3ccc(Br)cc3c2NC(C)=O)cc1,0.74%
22,O=C1[C@H]2[C@@H](c3ccc(C(F)(F)F)cc3)N[C@]3(CCCN(Cc4ccc(Br)cc4)C3=O)[C@H]2C(=O)N1Cc1ccccc1,-0.81%
